In assay [1] the target is Bile acid receptor (Homo sapiens) (UniProt Q96RI1). Description: ATG_IR1_CIS: Attagene CIS-FACTORIAL HepG2 Assay for human Nuclear Receptor Subfamily 1 Group H Member 4 (NR1H4), IR1 submotif (AID 2282946). Particulars: IR1 reporter transcription, actives raise or lower the signal. The method in brief: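 Readout: reporter transcript levels by RT-PCR with fluorescent capillary electrophoresis, from HepG2 cells transiently transfected with multiplexed cis-regulated reporters and dosed 24 h. Gain- or loss-of-signal fitted versus DMSO negative control.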
Chain of Bile acid receptor (Homo sapiens) (Q96RI1 whole entry, looked up): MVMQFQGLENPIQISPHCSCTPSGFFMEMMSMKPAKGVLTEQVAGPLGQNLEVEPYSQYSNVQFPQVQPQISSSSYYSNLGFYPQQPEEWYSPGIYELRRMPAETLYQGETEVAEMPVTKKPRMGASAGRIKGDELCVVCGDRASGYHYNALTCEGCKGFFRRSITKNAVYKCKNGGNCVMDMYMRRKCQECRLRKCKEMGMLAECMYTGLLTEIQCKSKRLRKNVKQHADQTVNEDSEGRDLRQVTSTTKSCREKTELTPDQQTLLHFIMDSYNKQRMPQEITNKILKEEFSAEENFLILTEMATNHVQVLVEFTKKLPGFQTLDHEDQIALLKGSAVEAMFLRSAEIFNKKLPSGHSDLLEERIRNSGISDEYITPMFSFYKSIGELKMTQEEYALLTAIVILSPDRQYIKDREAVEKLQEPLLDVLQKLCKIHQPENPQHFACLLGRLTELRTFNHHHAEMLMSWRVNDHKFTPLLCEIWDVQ

Assay [2] in a line: ATG_GRE_CIS: Attagene CIS-FACTORIAL HepG2 Assay for human Glucocorticoid Response Elements (GRE) (AID 2282947). Particulars: HepG2 GRE cis-reporter, Attagene multiplex mRNA; actives raise or lower the signal. The method in brief: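 Cells (HepG2) bearing transfected cis-promoter reporter transcription units were treated with chemical for 24 hours. Reporter mRNA was measured via RT-PCR with capillary electrophoresis, and activity was fitted in both directions relative to DMSO.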

The nature of assay [3]: ATG_ISRE_CIS: Attagene CIS-FACTORIAL HepG2 Assay for human Interferon Regulatory Factor 1 (IRF1) binding to an Interferon-Stimulated Response Element (ISRE) (AID 2282948). The conditions noted are these: HepG2 ISRE cis-reporter (Attagene), mRNA transcription readout; actives raise or lower the signal. The procedure, abridged:
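Multiplexed mRNA reporter readout in human liver HepG2 cells: cis-element-driven reporters transfected, compound added for 24 h, transcripts amplified, fluorescently labelled and sized by capillary electrophoresis; curve fitting bidirectional against DMSO.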

Assay [4] in a line: ATG_M_32_CIS: Attagene CIS-FACTORIAL HepG2 Assay for M32 Transcription Factor (Internal Marker) (AID 2282949).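 Note: background control marker of the multiplexed CIS panel rather than a real target.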 Particulars: HepG2 Attagene cis-factorial M32 reporter, mRNA; actives raise or lower the signal. The procedure, abridged: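 HepG2 transfectants (cis-regulated reporter transcription units) dosed 24 h. Reporter mRNA by RT-PCR plus CE, analysed as gain or loss relative to DMSO.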

A short description of assay [5]: ATG_M_06_CIS: Attagene CIS-FACTORIAL HepG2 Assay for M06 Transcription Factor (Internal Marker) (AID 2282950). The conditions noted are these: HepG2 Attagene CIS-FACTORIAL M06 internal marker reporter; actives raise or lower the signal. The procedure, abridged: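 Read-out is fluorescence of labelled reporter cDNA fragments resolved by capillary electrophoresis after RT-PCR. Cells: HepG2 carrying transfected cis-promoter reporter units, treated 24 h. Gain or loss of signal fitted relative to DMSO.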

In assay [6] the target is Hypoxia-inducible factor 1-alpha (Homo sapiens) (UniProt Q16665). Briefly: ATG_HIF1a_CIS: Attagene CIS-FACTORIAL HepG2 Assay for human Hypoxia Inducible Factor 1 (HIF1A) (AID 2282951). Particulars: HepG2 Attagene cis-factorial HIF1a reporter transcription; actives raise or lower the signal. The procedure, abridged:
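Dosed 24 h, transfected HepG2 cells yielded total RNA whose reporter transcripts were RT-PCR-amplified and sized by capillary electrophoresis using fluorescent labelling; DMSO defined baseline, with gain and loss of signal both fitted.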

Assay [7] deals with Heat shock factor protein 1 (Homo sapiens) (UniProt Q00613). Description: ATG_HSE_CIS: Attagene CIS-FACTORIAL HepG2 Assay for human Heat Shock Transcription Factor 1 (HSE) (AID 2282953). The conditions noted are these: HepG2 HSE cis-reporter, Attagene RNA transcription; actives raise or lower the signal. The method in brief:
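HepG2, transient MRTU transfection, cis-promoter reporters (endogenous TF activity). 24 h compound. RNA → oligo(dT) RT → PCR → 6-FAM primer extension → HpaI cut → CE. Bidirectional fit vs DMSO.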

Assay [8] can be described thus: ATG_MRE_CIS: Attagene CIS-FACTORIAL HepG2 Assay for human Metal Responsive Element (MRE) (AID 2282954). The conditions noted are these: HepG2 MRE cis-reporter transcription, Attagene multiplex; actives raise or lower the signal. The procedure, abridged:
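Cells were transfected with cis-promoter reporter transcription units, then dosed for 24 h. RNA was reverse-transcribed, amplified, fluorescently labelled and resolved by capillary electrophoresis, and activity was fitted in both directions relative to DMSO.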

Assay [9] in a line: ATG_PBREM_CIS: Attagene CIS-FACTORIAL HepG2 Assay for human Phenobarbital-responsive Enhancer Module (PBREM) (AID 2282955). The conditions noted are these: HepG2 PBREM cis-reporter, Attagene multiplexed transcription; actives raise or lower the signal. The procedure, abridged:
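Transfected liver-derived HepG2 cells exposed 24 h; PBREM reporter transcript quantified via RT-PCR and capillary electrophoresis, with activity in either direction referenced to DMSO.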

The target of assay [10] is Paired box protein Pax-6 (Homo sapiens) (UniProt P26367). Briefly: ATG_Pax6_CIS: Attagene CIS-FACTORIAL HepG2 Assay for human Paired Box 6 (PAX6) (AID 2282956). Particulars: HepG2 CIS-FACTORIAL PAX6 reporter transcription, RNA readout; actives raise or lower the signal. The procedure, abridged: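 Fluorescent RT-PCR products separated by capillary electrophoresis report PAX6-linked promoter mRNA in HepG2 cells 24 h post-dose. Curves fitted bidirectionally, DMSO as negative control.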
Chain of Paired box protein Pax-6 (Homo sapiens) (P26367 whole entry, looked up): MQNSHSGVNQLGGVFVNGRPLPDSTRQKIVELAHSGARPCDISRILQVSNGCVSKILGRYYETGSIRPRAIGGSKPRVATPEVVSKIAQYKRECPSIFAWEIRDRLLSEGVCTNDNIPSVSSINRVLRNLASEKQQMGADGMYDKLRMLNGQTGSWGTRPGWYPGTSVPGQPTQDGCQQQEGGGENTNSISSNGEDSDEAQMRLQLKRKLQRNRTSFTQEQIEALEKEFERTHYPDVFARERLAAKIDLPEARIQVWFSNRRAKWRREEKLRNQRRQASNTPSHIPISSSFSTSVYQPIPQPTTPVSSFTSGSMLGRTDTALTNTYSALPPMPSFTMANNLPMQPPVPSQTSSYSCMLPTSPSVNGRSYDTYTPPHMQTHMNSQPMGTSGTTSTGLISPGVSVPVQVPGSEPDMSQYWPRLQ

The nature of assay [11]: ATG_PXRE_CIS: Attagene CIS-FACTORIAL HepG2 Assay for human Pregnane X Receptor Element (PXRE) (AID 2282957). The conditions noted are these: HepG2 Attagene CIS-FACTORIAL PXRE reporter, mRNA; actives raise or lower the signal. The procedure, abridged:
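Using HepG2 transfected with multiple reporter transcription units, endogenous factor-driven transcription was scored as reporter mRNA after 24 h exposure.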

Assay [12] can be described thus: ATG_PPRE_CIS: Attagene CIS-FACTORIAL HepG2 Assay for human Peroxisome Proliferator-activated Response Element (PPRE) (AID 2282958). The conditions noted are these: HepG2 PPRE cis-element reporter, Attagene transcription factor profiling; actives raise or lower the signal. The method in brief: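 Measured endpoint: PPRE-controlled reporter mRNA, detected by RT-PCR and capillary electrophoresis fluorescence, from transiently transfected HepG2 cells 24 h after dosing. Curves fitted in both directions using DMSO baseline.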

The nature of assay [13]: ATG_RORE_CIS: Attagene CIS-FACTORIAL HepG2 Assay for human RAR-related Orphan Receptor Element (RORE) (AID 2282959). The conditions noted are these: HepG2 Attagene cis-factorial RORE reporter, mRNA; actives raise or lower the signal. The procedure, abridged:
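Transiently transfected HepG2 reporter cells were treated 24 h. Reporter transcripts were detected by RT-PCR and capillary electrophoresis, with bidirectional fitting against DMSO.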

Assay [14] has as its target Transcription factor Sp1 (Homo sapiens) (UniProt P08047). Description: ATG_Sp1_CIS: Attagene CIS-FACTORIAL HepG2 Assay for human Specificity Protein 1 (Sp1) (AID 2282961). Particulars: HepG2 Sp1 cis-reporter transcription, actives raise or lower the signal. The method in brief:
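Endpoint reflects endogenous Sp1 transcriptional activity, not an exogenous fusion protein: HepG2 cells with transfected cis-regulated reporters, 24 h dosing, RT-PCR/capillary electrophoresis mRNA read-out, DMSO-normalised bidirectional fit.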

The nature of assay [15]: ATG_SREBP_CIS: Attagene CIS-FACTORIAL HepG2 Assay for human Sterol Regulatory Element Binding (SREBP) (AID 2282962). The conditions noted are these: HepG2 Attagene cis-factorial SREBP reporter, mRNA; actives raise or lower the signal. The procedure, abridged:
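Endogenous factor activity is measured in HepG2 through multiplexed reporter units under cis-element control. Following a 24 h incubation, reporter transcripts are reverse-transcribed, PCR-amplified and sized by capillary electrophoresis; activity is fitted in both directions relative to DMSO.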

Assay [16] deals with Signal transducer and activator of transcription 3 (Homo sapiens) (UniProt P40763). Briefly: ATG_STAT3_CIS: Attagene CIS-FACTORIAL HepG2 Assay for human Signal Transducer and Activator of Transcription 3 (STAT3) (AID 2282963). The conditions noted are these: HepG2, Attagene cis-factorial STAT3 reporter transcription; actives raise or lower the signal. The procedure, abridged: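 HepG2, MRTU-transfected, 24 h dosing. RNA → RT → PCR → FAM label → HpaI → CE. Bidirectional fit vs DMSO.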
Chain of Signal transducer and activator of transcription 3 (Homo sapiens) (P40763 whole entry, looked up): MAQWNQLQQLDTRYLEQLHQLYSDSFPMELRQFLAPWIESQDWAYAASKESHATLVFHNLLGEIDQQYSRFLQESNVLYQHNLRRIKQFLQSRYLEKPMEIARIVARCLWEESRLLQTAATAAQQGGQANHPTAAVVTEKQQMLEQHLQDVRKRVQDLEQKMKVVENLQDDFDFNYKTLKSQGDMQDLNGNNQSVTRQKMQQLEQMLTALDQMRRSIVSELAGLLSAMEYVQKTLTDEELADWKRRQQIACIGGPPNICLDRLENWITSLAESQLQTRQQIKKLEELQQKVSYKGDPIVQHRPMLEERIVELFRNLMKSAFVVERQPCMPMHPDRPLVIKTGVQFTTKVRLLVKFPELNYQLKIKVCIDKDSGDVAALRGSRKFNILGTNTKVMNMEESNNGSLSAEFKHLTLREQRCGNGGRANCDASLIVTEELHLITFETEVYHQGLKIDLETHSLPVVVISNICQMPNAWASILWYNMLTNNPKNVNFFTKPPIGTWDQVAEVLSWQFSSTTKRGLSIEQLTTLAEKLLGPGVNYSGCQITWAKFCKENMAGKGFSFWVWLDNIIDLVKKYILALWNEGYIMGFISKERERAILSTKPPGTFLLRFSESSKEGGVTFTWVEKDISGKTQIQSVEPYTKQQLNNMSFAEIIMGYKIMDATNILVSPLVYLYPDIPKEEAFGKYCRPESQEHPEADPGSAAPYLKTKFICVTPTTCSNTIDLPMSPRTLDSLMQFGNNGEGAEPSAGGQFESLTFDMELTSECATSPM

Assay [17] is described as follows: ATG_TA_CIS: Attagene CIS-FACTORIAL HepG2 Assay for human TA Basal Promoter (AID 2282964). Particulars: HepG2 Attagene CIS-factorial TA basal promoter reporter; actives raise or lower the signal. The procedure, abridged: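 Read-out: fluorescent reporter-transcript fragments resolved by capillary electrophoresis after RT-PCR and HpaI digestion. Source: HepG2 cells carrying transiently transfected multi-reporter cis constructs, treated 24 h. Endpoint fitted bidirectionally relative to DMSO.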

Assay [18] is described as follows: ATG_TCF_b_cat_CIS: Attagene CIS-FACTORIAL HepG2 Assay for human T-Cell-Factor with beta-catenin (TCF/b-cat) (AID 2282965). The conditions noted are these: HepG2 TCF/beta-catenin cis-reporter transcription, actives raise or lower the signal. The method in brief:
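In this cis-format system, transfected HepG2 cells report endogenous transcription factor activity. Readout after 24 h exposure is reporter transcript abundance from RT-PCR and capillary electrophoresis, analysed for gain or loss of signal versus DMSO.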

Assay [19] in a line: ATG_Sox_CIS: Attagene CIS-FACTORIAL HepG2 Assay for human SRY-box transcription factor (SOX) (AID 2282960). The conditions noted are these: HepG2 Attagene cis-factorial SOX reporter, mRNA; actives raise or lower the signal. The method in brief:
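Gain- or loss-of-signal endpoint, fitted bidirectionally with DMSO as negative control. Based on reporter mRNA from transfected HepG2 cells harvested 24 h post-treatment and quantified via RT-PCR and capillary electrophoresis.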

The target of assay [20] is Hepatocyte nuclear factor 6 (Homo sapiens) (UniProt Q9UBC0). Briefly: ATG_HNF6_CIS: Attagene CIS-FACTORIAL HepG2 Assay for human Hepatocyte Nuclear Factor 6 (HNF6) (AID 2282952). Particulars: HepG2 Attagene cis-factorial HNF6 reporter transcription; actives raise or lower the signal. The procedure, abridged:
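Using cis-element reporters in HepG2 liver cells, the assay tracks endogenous factor-driven transcription 24 h post-dosing. Signal comes from 6-FAM-labelled, HpaI-digested RT-PCR fragments, with gain or loss scored against DMSO.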

Calls of active or inactive are those of the source. Rule for the calls: active = hit-call score of the fitted dose curve at least 0.9, where 1 is the maximum; inactive = score below 0.9.

As a reminder, the AC50 is the concentration giving half of the maximal activity seen.

Chain of Heat shock factor protein 1 (Homo sapiens) (Q00613 whole entry, looked up): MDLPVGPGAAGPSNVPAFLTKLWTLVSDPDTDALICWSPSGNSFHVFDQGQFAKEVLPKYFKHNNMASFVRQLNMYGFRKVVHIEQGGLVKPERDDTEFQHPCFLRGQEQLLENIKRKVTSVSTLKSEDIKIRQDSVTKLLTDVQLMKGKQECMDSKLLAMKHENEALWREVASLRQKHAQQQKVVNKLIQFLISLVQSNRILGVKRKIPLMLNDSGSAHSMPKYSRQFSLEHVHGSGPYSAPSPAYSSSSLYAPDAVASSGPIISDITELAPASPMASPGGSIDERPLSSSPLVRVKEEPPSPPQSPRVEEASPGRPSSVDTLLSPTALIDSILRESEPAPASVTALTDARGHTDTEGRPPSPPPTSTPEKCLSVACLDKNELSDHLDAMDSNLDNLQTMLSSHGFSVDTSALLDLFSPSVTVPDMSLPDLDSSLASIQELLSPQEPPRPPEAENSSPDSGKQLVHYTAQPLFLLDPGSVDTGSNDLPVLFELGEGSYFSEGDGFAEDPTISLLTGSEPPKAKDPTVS
Chain of Transcription factor Sp1 (Homo sapiens) (P08047 whole entry, looked up, the tested form may be a part): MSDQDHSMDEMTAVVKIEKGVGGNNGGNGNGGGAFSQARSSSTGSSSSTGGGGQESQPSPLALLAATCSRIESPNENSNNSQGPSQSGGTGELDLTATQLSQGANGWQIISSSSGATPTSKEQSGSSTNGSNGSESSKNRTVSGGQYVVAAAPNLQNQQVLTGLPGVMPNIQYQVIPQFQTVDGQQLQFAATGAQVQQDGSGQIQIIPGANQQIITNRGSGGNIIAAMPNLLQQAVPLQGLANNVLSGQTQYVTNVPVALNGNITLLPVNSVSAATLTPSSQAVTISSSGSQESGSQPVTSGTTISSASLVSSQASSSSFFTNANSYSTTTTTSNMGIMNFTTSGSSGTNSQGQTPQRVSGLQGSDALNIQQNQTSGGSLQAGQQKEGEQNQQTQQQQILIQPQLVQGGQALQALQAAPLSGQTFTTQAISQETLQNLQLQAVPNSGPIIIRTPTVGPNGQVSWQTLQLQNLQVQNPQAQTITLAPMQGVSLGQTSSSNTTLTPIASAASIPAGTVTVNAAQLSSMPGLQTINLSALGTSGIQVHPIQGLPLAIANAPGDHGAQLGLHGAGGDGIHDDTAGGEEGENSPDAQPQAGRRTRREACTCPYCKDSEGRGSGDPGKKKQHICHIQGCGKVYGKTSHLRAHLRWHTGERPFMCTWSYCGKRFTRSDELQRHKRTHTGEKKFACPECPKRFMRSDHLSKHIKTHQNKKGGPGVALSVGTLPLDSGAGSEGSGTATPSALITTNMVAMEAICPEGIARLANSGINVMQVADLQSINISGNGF
Chain of Hypoxia-inducible factor 1-alpha (Homo sapiens) (Q16665 whole entry, looked up): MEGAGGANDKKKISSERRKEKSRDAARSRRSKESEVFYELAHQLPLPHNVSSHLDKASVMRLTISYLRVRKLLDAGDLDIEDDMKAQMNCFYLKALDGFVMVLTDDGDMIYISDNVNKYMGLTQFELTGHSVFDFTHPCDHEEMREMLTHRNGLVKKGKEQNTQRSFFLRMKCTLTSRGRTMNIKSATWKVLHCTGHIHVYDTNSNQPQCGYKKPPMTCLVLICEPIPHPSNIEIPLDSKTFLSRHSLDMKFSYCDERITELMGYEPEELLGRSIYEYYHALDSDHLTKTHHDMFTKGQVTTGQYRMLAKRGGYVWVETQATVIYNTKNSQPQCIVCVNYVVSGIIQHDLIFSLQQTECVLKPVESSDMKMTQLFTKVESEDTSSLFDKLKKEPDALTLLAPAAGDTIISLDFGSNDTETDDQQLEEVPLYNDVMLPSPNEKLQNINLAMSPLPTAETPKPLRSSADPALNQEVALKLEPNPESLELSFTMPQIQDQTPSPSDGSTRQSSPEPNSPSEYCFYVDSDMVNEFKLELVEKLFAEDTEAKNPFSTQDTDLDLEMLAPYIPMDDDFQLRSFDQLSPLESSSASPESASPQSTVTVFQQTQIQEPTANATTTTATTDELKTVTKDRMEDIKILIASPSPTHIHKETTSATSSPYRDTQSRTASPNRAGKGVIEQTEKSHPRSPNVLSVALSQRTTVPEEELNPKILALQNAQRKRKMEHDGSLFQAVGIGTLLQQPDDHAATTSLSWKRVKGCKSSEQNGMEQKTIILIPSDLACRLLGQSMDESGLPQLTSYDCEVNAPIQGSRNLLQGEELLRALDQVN
Chain of Hepatocyte nuclear factor 6 (Homo sapiens) (Q9UBC0 whole entry, looked up, the tested form may be a part): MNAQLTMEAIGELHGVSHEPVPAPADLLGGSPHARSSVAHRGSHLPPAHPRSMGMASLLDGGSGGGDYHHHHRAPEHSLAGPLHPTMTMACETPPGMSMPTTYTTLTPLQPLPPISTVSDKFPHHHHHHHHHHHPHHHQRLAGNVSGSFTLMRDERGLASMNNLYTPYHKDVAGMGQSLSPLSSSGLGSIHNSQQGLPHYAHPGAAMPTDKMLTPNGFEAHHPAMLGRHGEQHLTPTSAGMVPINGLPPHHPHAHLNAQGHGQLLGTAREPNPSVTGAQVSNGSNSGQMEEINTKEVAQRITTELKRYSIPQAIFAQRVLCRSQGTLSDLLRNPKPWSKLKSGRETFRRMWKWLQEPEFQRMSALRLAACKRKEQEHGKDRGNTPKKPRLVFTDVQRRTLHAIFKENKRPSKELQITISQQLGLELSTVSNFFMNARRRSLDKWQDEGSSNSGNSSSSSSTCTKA

For `C1CCCCC1`, the compound was called inactive in assay [1], in assay [2], in assay [3], in assay [4], in [5] and in assay [6]. For the same compound, the compound was called inactive in [7], in assay [8], in assay [9], in [10], in assay [11] and in assay [12]. For the same compound, the compound was called inactive in [13], in [14], in assay [15], in [16], in [17] and in assay [18].

`CCCC[P+](CCCC)(CCCC)CCCC`: the result in assay [1], in assay [2], in assay [3], in [4], in assay [5] and in assay [6] was inactive. In addition, the result in assay [7], in [8], in assay [10], in [11], in [12] and in assay [13] was inactive. For the same compound, the result in [19], in [14], in [15], in [16] and in [18] was inactive.

With `C[C@H]1O[C@@H](O[C@H]2[C@@H](O)C[C@H](O[C@H]3[C@@H](O)C[C@H](O[C@H]4CC[C@@]5(C)[C@H](CC[C@@H]6[C@@H]5C[C@@H](O)[C@]5(C)[C@@H](C7=CC(=O)OC7)CC[C@]65O)C4)O[C@@H]3C)O[C@@H]2C)C[C@H](O)[C@@H]1O`, the concentration at half-maximal activity (AC50) in assay [1] is 253 nM (active); in assay [2] it was 3300 nM (active); in [3] it was 179 nM (active); in assay [7] it was 194 nM (active); in [8], 182 nM (active); in [10] it was 81.1 nM (active). For the same compound, the AC50 was 271 nM (active) in assay [11]; 42 nM (active) in assay [14]; 82.2 nM (active) in assay [15]; 3540 nM (active) in assay [16]; 1030 nM (active) in assay [18]. Moreover, the call in [4], in assay [5], in assay [20], in assay [12], in assay [19] and in [17] was inactive.

The record behind these values is PubChem BioAssay (EPA / NIEHS).
